Source: PubChem BioAssay AID1159580 (chemical genetic matrix, 2015)
Values joined by “and” are separate entries in the source; they are usually repeats but may differ in a detail not shown here. Equal values may be shown once. In all, about 5,500 compounds went through this assay and about 2,000 (36%) were called active. Another 18% or so got no clear call; they are omitted. Rule as the data show it: active = normalized growth mostly below about 0.91 (no sharp cut-off); inconclusive = no clear call, values can overlap the other calls; inactive = mostly above about 0.92. This is one part of the list.

Test: chemical genetic growth profiling, strain panel (AID 1159580);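 also: tested at 20 µM; growth read once vehicle control cultures reached saturation at 30 °C; 1 = growth at the plate median or of vehicle wells; lower values mean less growth of the strain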
Settings: S. cerevisiae deletion strains, growth OD

Measured: normalized growth

Cc1cc(=O)oc2c(O)c(O)ccc12
inactive: locus YAL021C, strain ccr4, active compounds read low 0.981 | locus YAL026C, strain drs2, active compounds read low 0.967 | locus YAL030W, strain snc1, active compounds read low 0.964 | locus YBL061C, strain skt5, active compounds read low 0.966 | locus YBR009C, strain hhf1, active compounds read low 0.966 | locus YBR021W, strain FUR4, active compounds read low 0.975 | locus YBR023C, strain chs3, active compounds read low 0.975 | locus YBR171W, strain sec66, active compounds read low 0.975 | locus YBR229C, strain ROT2, active compounds read low 1 | locus YBR231C, strain swc5, active compounds read low 0.978 | locus YBR279W, strain paf1, active compounds read low 0.973 | locus YCL011C, strain gbp2, active compounds read low 0.958 | locus YCL016C, strain dcc1, active compounds read low 0.972 | locus YCL029C, strain bik1, active compounds read low 0.999 | locus YCL061C, strain MRC1, active compounds read low 0.992 | locus YCL069W, strain vba3, active compounds read low 0.976 | locus YCR088W, strain abp1, active compounds read low 0.965 | locus YDL005C, strain med2, active compounds read low 0.958 | locus YDL035C, strain GPR1, active compounds read low 1.01 | locus YDL040C, strain nat1, active compounds read low 0.98 | locus YDL074C, strain BRE1, active compounds read low 0.993 | locus YDL101C, strain DUN1, active compounds read low 1.01 | locus YDL134C, strain PPH21, active compounds read low 1.02 | locus YDL185W, strain tfp1, active compounds read low 1 | locus YDL192W, strain arf1, active compounds read low 1 | locus YDR001C, strain nth1, active compounds read low 0.968 | locus YDR069C, strain doa4, active compounds read low 0.963 | locus YDR101C, strain arx1, active compounds read low 1.02 | locus YDR137W, strain rgp1, active compounds read low 0.94 | locus YDR150W, strain NUM1, active compounds read low 1.01 | locus YDR159W, strain sac3, active compounds read low 0.967 | locus YDR162C, strain NBP2, active compounds read low 1.02 | locus YDR195W, strain ref2 0.913 | locus YDR297W, strain sur2, active compounds read low 0.979 | locus YDR318W, strain mcm21, active compounds read low 0.993 | locus YDR334W, strain swr1, active compounds read low 0.968 | locus YDR335W, strain msn5, active compounds read low 0.981 | locus YDR388W, active compounds read low 0.994 | locus YDR392W, strain spt3, active compounds read low 0.973 | locus YDR502C, strain sam2, active compounds read low 1 | locus YEL003W, strain gim4, active compounds read low 0.976 | locus YEL037C, strain rad23, active compounds read low 0.934 | locus YEL061C, strain CIN8 (second series), active compounds read low 0.952 | locus YEL061C, strain CIN8, active compounds read low 1 | locus YER015W, strain faa2, active compounds read low 1 | locus YER016W, strain bim1, active compounds read low 0.986 | locus YER110C, active compounds read low 0.993 | locus YER111C, strain swi4, active compounds read low 0.957 | locus YER155C, strain BEM2 (second series), active compounds read low 0.987 | locus YER155C, strain BEM2, active compounds read low 1.01 | locus YER167W, strain BCK2, active compounds read low 1.01 | locus YFR010W, strain ubp6, active compounds read low 0.947 | locus YGL078C, strain dbp3, active compounds read low 1 | locus YGL086W, strain mad1, active compounds read low 0.991 | locus YGL167C, strain pmr1, active compounds read low 0.943 | locus YGL173C, strain kem1, active compounds read low 0.987 | locus YGL227W, strain vid30, active compounds read low 0.962 | locus YGL240W, strain doc1, active compounds read low 0.979 | locus YGL248W, strain PDE1, active compounds read low 1.01 | locus YGL253W, strain hxk2, active compounds read low 0.974 | locus YGR135W, strain pre9, active compounds read low 0.988 | locus YGR229C, strain SMI1, active compounds read low 1 | locus YGR252W, strain gcn5, active compounds read low 0.977 | locus YHR013C, strain ard1, active compounds read low 0.942 | locus YHR027C, strain rpn1, active compounds read low 0.973 | locus YHR030C, strain SLT2, active compounds read low 1 and 0.999 | locus YHR079C, strain IRE1 (second series), active compounds read low 1 | locus YHR079C, strain IRE1, active compounds read low 0.983 | locus YHR094C, strain hxt1, active compounds read low 1.02 | locus YHR129C, strain ARP1, active compounds read low 1 | locus YHR142W, strain chs7, active compounds read low 0.973 | locus YHR200W, strain rpn10, active compounds read low 1.02 | locus YIL066C, strain RNR3, active compounds read low 1.02 | locus YIL073C, strain SPO22, active compounds read low 1.03 | locus YIL125W, strain kgd1, active compounds read low 0.975 | locus YIR030C, strain dcg1, active compounds read low 1 | locus YJL092W, strain hpr5, active compounds read low 0.978 | locus YJL095W, strain BCK1 (second series), active compounds read low 0.988 | locus YJL095W, strain BCK1, active compounds read low 0.98 and 0.997 | locus YJL115W, strain asf1, active compounds read low 0.975 | locus YJL129C, strain trk1, active compounds read low 0.972 | locus YJL134W, strain LCB3, active compounds read low 1.01 | locus YJL154C, strain vps35, active compounds read low 0.976 | locus YJL164C, strain tpk1, active compounds read low 0.985 | locus YJL166W, strain qcr8, active compounds read low 1 | locus YJL168C, strain set2, active compounds read low 0.993 | locus YJL187C, strain SWE1 (second series), active compounds read low 1 | locus YJL187C, strain SWE1, active compounds read low 0.976
